# Measured values taken from PubChem BioAssay (NCI).
# Compounds without any hit were thinned out: in the full panel of roughly 83,000, 20% have a hit.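 Single-dose data. Exposure time 48 hours. Values below 10 considered active.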 A number with no mark means an inactive call. Calls of active or inactive are those of the source.
# Columns and labels:
# Test in all cases: NCI-60 one-dose screen, 48 h (100 = growth as untreated, 0 = no growth, -100 = all killed)
# Settings in all cases: 10 µM unless noted
# SK-MEL-2 melanoma = tested on: SK-MEL-2 melanoma
# EKVX NSCLC = tested on: EKVX NSCLC
# SN12C renal = tested on: SN12C renal
# UO-31 renal = tested on: UO-31 renal
# TK-10 renal = tested on: TK-10 renal
# ACHN renal = tested on: ACHN renal
# CAKI-1 renal = tested on: CAKI-1 renal
# A498 renal = tested on: A498 renal
# CCRF-CEM leukemia = tested on: CCRF-CEM leukemia
# MOLT-4 leukemia = tested on: MOLT-4 leukemia
# SR leukemia = tested on: SR leukemia
# RPMI-8226 leukemia = tested on: RPMI-8226 leukemia
# OVCAR-8 ovarian = tested on: OVCAR-8 ovarian
# OVCAR-5 ovarian = tested on: OVCAR-5 ovarian
# OVCAR-4 ovarian = tested on: OVCAR-4 ovarian
# SK-OV-3 ovarian = tested on: SK-OV-3 ovarian
# IGROV1 ovarian = tested on: IGROV1 ovarian
# OVCAR-3 ovarian = tested on: OVCAR-3 ovarian
# HS 578T breast = tested on: HS 578T breast
# NCI/ADR-RES ovarian = tested on: NCI/ADR-RES ovarian
Compound,growth (SK-MEL-2 melanoma) [%],growth (EKVX NSCLC),growth (SN12C renal),growth (UO-31 renal),growth (TK-10 renal),growth (ACHN renal),growth (CAKI-1 renal),growth (A498 renal) [%],growth (CCRF-CEM leukemia),growth (MOLT-4 leukemia),growth (SR leukemia),growth (RPMI-8226 leukemia),growth (OVCAR-8 ovarian),growth (OVCAR-5 ovarian),growth (OVCAR-4 ovarian),growth (SK-OV-3 ovarian) [%],growth (IGROV1 ovarian),growth (OVCAR-3 ovarian),growth (HS 578T breast) [%],growth (NCI/ADR-RES ovarian)
COc1ccc2cc(-c3ccc(-c4ccc(C(=N)N)s4)s3)ccc2c1,95.3,0.97% (active),-55.2% (active),36.6%,89.6%,27%,88.8%,73.6,-14% (active),1.6% (active),-14.5% (active),-20.9% (active),-32.6% (active),-33% (active),-45.6% (active),97.2,63%,-61.1% (active),90.3,-43% (active)
COc1cc(C(=O)C(=O)c2cc(OC)c(O)c(OC)c2)cc(OC)c1O,115,104%,91.3%,98.6%,95.8%,98%,105%,92.5,88.3%,108%,103%,91.3%,102%,97%,101%,103,117%,103%,110,101%
COc1cccc(/C=C2\COc3ccc(O)cc3C2=O)c1,104,98.4%,30.1%,69.1%,101%,84.7%,80.4%,104,-0.603% (active),40.2%,5.49% (active),-24.8% (active),80.7%,101%,95%,114,84.4%,78.4%,91.1,89.9%
COc1ccc2cc(-c3cnc4nonc4n3)ccc2c1,52.7,16.1%,38.7%,37.7%,54.5%,50.8%,29.7%,60.8,8.1% (active),6.87% (active),9.96% (active),0.566% (active),23.9%,76%,50%,71,60.3%,11.1%,13.9,-4.57% (active)
CCN(CC)c1ccc(/C=N/NC(=O)c2ccc(Nc3ccnc(C(F)(F)F)c3)cc2)c(O)c1,56.8,11.2%,24.4%,4.15% (active),43.5%,7.21% (active),7.86% (active),44.3,25.5%,103%,153%,20%,44.6%,32.5%,32.4%,10.1,39.3%,44%,64.9,26.3%
CCCCCCCCCCCCCCCCCCOc1ccccc1CC(=O)NCC[N+]1(C)CCOCC1,74.6,91.3%,40.5%,77.3%,7.69% (active),84.5%,98.6%,67.4,-36.4% (active),14.6%,18.2%,-4.77% (active),67.8%,26.3%,71.7%,81.2,-67.2% (active),67.3%,67.4,103%
CN1C(=O)/C(=C/c2ccc(C(=O)Nc3ncc(Cc4ccc(F)cc4)s3)cc2)SC1=S,71.2,48.4%,61.8%,46.5%,53.5%,28%,16.3%,35,47.8%,39.6%,44.5%,54.6%,57.9%,61.2%,60.1%,40.3,54.3%,27.7%,37.9,28.7%
O=C(Nc1ccc(F)cc1)Nc1ccccc1CNc1nc(Nc2ccc(OCCN3CCCC3)cc2)ncc1Cl,99,53.9%,-21.7% (active),-81.5% (active),47.2%,-61.9% (active),31.2%,80.4,6.77% (active),14.1%,2.14% (active),-4.89% (active),23.1%,16.9%,-7.62% (active),92.8,56.2%,-43.1% (active),74.3,44.5%
